Results filed as inconclusive are left out. The source made the active and inactive calls. The call rests on the fitted dose curve; in most records, active means well fitted cell-killing curve with a large enough effect; inconclusive means small, poorly fitted or top-dose-only effect, or effect the other way; inactive means no such curve, though single readings can be large or run the other way.
On the % scale 0 is the no-effect control and ±100 the full control effect; potency means the concentration at half of the fitted maximal effect.

The experiment has as its system CAOV3. The experiment is described as follows: Confirmatory qHTS for gynecologic anti-cancer compounds from libraries of approved drugs and bioactive compounds. Further: nearly all actives have a fitted effect of over 55% in size. The note with it: gynecologic cancer cell panel viability, ATPlite luminescence, 48 h; series mostly up to 57.6 µM; activity change, negative = viability loss: at the top concentration. In short, it runs like this: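 ATP-based luminescent viability (ATPlite) after 48 h drug treatment at 37 °C, 5% CO2, across 57.5 uM–0.977 nM in 1:3 steps. Cells seeded at 1,000 per well 16 h beforehand; IC50 values computed, HEK 293T as selectivity control.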
For orientation: Quantitative high-throughput screening tests each substance at several concentrations.
On to `CC(C)Nc1cc(-c2c[nH]c(C(=O)N[C@H](CO)c3cccc(Cl)c3)c2)c(Cl)cn1`, for which the “activity change, negative = viability loss” value is 8.77% (inactive).
For `CCn1c(-c2nonc2N)nc2c(C#CC(C)(C)O)ncc(OCC3CCCNC3)c21` (configuration not stated), the Potency is 24.3 µM (active).
Turning to `CC(C)c1nn(-c2c(Cl)cccc2Cl)c2nc(Cc3ccc(OCCO)cc3)[nH]c(=O)c12`, the “activity change, negative = viability loss” value is -3.9% (inactive).
With `CN(C)CCC(CSc1ccccc1)Nc1ccc(S(=O)(=O)NC(=O)c2ccc(N3CCN(Cc4ccccc4-c4ccc(Cl)cc4)CC3)cc2)cc1[N+](=O)[O-]` (configuration not stated), the Potency is 9.68 µM (active).
Take `NCCOc1cc(C(=O)Nc2cc(OCCN)c3ccccc3n2)nc(C(=O)Nc2cc(OCCN)c3ccccc3n2)c1`: the “activity change, negative = viability loss” value is -15.8% (inactive).
For `CN(c1nccc(=O)[nH]1)C1CCN(c2nc3ccccc3n2Cc2ccc(F)cc2)CC1`, the “activity change, negative = viability loss” value is 3.5% (inactive).
Consider `COc1cc(Nc2ncc(F)c(Nc3ccc4c(n3)N(COP(=O)(O)O)C(=O)C(C)(C)O4)n2)cc(OC)c1OC`, for which the Potency was 3.43 µM (active).
